The values below come from the supplement of paper PMC5641865, “A screen for kinase inhibitors identifies antimicrobial imidazopyridine aminofurazans as specific inhibitors of the Listeria monocytogenes PASTA kinase PrkA” (The Journal of Biological Chemistry, 2017).

Molecules are shown by their SMILES. ± gives the standard deviation of the averaged measurements.
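Further: End-point A600 read in BHI broth at 37 °C with 2% DMSO, inhibition computed as (1 − OD with compound plus ceftriaxone ÷ OD with ceftriaxone only) × 100.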

In this test the test system is Listeria monocytogenes 10403S. The experiment in a line: growth inhibition relative to ceftriaxone-alone control; higher = stronger potentiation of ceftriaxone growth inhibition. The settings on record: 10 µM; ceftriaxone 1 ug/ml; 12 h.
As to `Oc1cc(O)cc(/C=C/c2ccc(O)c(O)c2)c1` [Piceatannol], the growth inhibition stood at 29.4 ± 16%.

On to `COc1ccc(COc2ccc(Cc3cnc(N)nc3N)cc2OC)cc1`, for which the growth inhibition turned out to be 63.8 ± 9.7%.

As for `NC(=O)c1ccc2c(-c3ccnc(NCCCO)n3)c(-c3ccc(F)cc3)nn2c1`, the growth inhibition was -7.27 ± 16%.

For the compound `Cn1cc(C=C2C(=O)Nc3cccnc32)c2ccccc21`, the growth inhibition was -13 ± 19%.

`C=CC(=O)Nc1cccc(Sc2nc(Nc3ccc(N4CCN(C)CC4)cc3)ncc2Cl)c1`: the growth inhibition stood at 94.1 ± 1.1%.

As for `Cc1ccc2c(c1)/C(=N/Nc1ccc(S(N)(=O)=O)cc1)C(=O)N2`, the growth inhibition was found to be 2.4 ± 3.2%.

As for `CNC(=O)CN1CCC(Oc2cc3c(Nc4cccc(Cl)c4F)ncnc3cc2OC)CC1`, the growth inhibition was 0.347 ± 1.9%.

Regarding `CNC(=O)c1nn(C)c2c1C(C)(C)Cc1cnc(Nc3ccc(N4CCN(C)CC4)cc3)nc1-2`, the growth inhibition turned out to be 20.7 ± 8.5%.

As to `O=C(O)c1ccc2c(c1)nc(Nc1cccc(Cl)c1)c1ccncc12` [CX-4945 (Silmitasertib)], the growth inhibition stood at 76.2 ± 9.6%.

Take `O=C(Nc1n[nH]c2nc(-c3ccco3)c(Br)cc12)C1CC1`: the growth inhibition was -3.36 ± 3.1%.

With `CC1=C(C(=O)Nc2ccc3[nH]ncc3c2)C(c2ccc3ccccc3c2)CC(=O)N1` (configuration not stated), the growth inhibition came to 11.5 ± 2.3%.

As for `CCn1c(-c2nonc2N)nc2c(C#CC(C)(C)O)nc(CN3CCCC3)cc21`, the growth inhibition turned out to be 4.95 ± 5.7%.

Take `O=C1NCCc2[nH]c(-c3ccncc3)cc21`: the growth inhibition is 22.8 ± 14%.

As to `CC(C)c1ccc(-c2cc(-c3c[nH]nc3-c3ccccn3)ccn2)cc1`, the growth inhibition is -6.81 ± 3%.

As to `Cc1ccc(C(=O)NC2CC2)cc1-c1ccc2[nH]ncc2c1`, the growth inhibition is 8.37 ± 0.62%.

As for `N#Cc1c(NC(=O)CN2CCOCC2)sc2c1CCCC2`, the growth inhibition stood at 9.96 ± 12%.

In the case of `Nc1nonc1-c1nc2cnccc2n1C1CC1`, the growth inhibition is -9.63 ± 4.1%.
